Data on eleven compounds can be found in PubChem BioAssay (NCATS).

The structures appear in SMILES notation. Records with an inconclusive call do not appear. A call without a number means that no potency is given here. Calls of active or inactive are those of the source. Calls come from the whole dose curve; as a rule, active = well fitted inhibition curve with a large enough effect; inconclusive = small, poorly fitted or top-dose-only effect; inactive = no such curve, though single readings can be large or run the other way.

Assay [1] has as its system Zika virus NS2B-NS3 protease (unlinked complex). The assay is described as follows: Primary screen GU Rhodamine qHTS for Zika virus inhibitors: Unlinked NS2B-NS3 protease assay (AID 1347159). Note: nearly all actives have a fitted effect of over 60% in size. The note with it: Recombinant ZIKV NS2B-NS3 protease, Rhodamine110 substrate fluorescence; series mostly up to 107 µM. The essentials:
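In dose–response format, inhibition of unlinked protease (25 nM) was measured with 1.5 microM bis-peptide Rhodamine110 substrate. Aprotinin served as the intraplate control.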
For orientation: Quantitative high-throughput screening tests each substance at several concentrations.

In assay [2] the test system is Zika virus NS2B-NS3 protease (linked construct). The assay is described as follows: Primary screen NINDS Rhodamine qHTS for Zika virus inhibitors (AID 1347160). Note: nearly all actives have a fitted effect of over 55% in size. The note with it: purified NS2B-NS3 protease, Rhodamine110 substrate fluorescence; series mostly up to 57.1 µM. The essentials: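 Each compound, titrated, sat 15 min with 25 nM linked protease before 1.5 microM Rhodamine110 substrate went in. Fluorescence gain over the next 15 min, in pH 8.0 Tris with Tween 20, gave Hill-fitted curves.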

Take `COC(=O)C[C@H]1C(C)(C)[C@H](OC(=O)C(C)C)[C@@]2(O)C(=O)[C@]1(C)C1CC[C@]3(C)C(CC(=O)O[C@H]3c3ccoc3)[C@]13O[C@@H]32` (some centres not stated): the Potency entry in assay [1] and in assay [2] was “inactive” throughout.

On to `Cc1c2cc(c(C(=O)O)c1C)OC1OC(C(O)C(O)C1O)C(O)C(O)C1OC(O2)C(O)C(O)C1O` (configuration not stated), for which the Potency entry in assay [1] and in assay [2] was “inactive” in each case.

Regarding `C[C@@H]1CC[C@]2(C(=O)O[C@@H]3O[C@H](CO)[C@@H](O)[C@H](O)[C@H]3O)CC[C@]3(C)C(=CCC4[C@@]5(C)C[C@@H](O)[C@H](O)[C@](C)(C(=O)O)C5CC[C@]43C)[C@@H]2[C@]1(C)O` (some centres not stated), the Potency result in assay [1] and in assay [2] was “inactive” each time.

As to `CCOCc1nc2c(N)nc3ccccc3c2n1CC(C)(C)O`, the Potency entry in assay [1] and in assay [2] was “inactive” each time.

Turning to `COc1ccc(CNC(=O)c2cc(-c3cncc(C)c3)ncc2-c2nccs2)nc1OC`, the Potency entry in assay [1] and in assay [2] was “inactive” in each case.

As to `COc1cc(Br)c(S(=O)(=O)Nc2ccc(C(F)(F)F)c(O[C@@H]3CCN(C)C3)c2)cc1OC`, the Potency entry in assay [1] and in assay [2] was “inactive” in each case.

On to `CC[C@H](C)[C@H](NC(=O)[C@H]([C@@H](C)CC)N(C)C(C)=O)C(=O)N[C@H](C(=O)N[C@@H](CC(C)C)C(=O)[C@@]1(C)CO1)[C@@H](C)O`, for which the Potency result in assay [1] and in assay [2] was “inactive” in each case.

As for `COc1ccc(F)cc1-c1cc(NC(=O)[C@@H]2CCCNC2)ncc1Cl`, the Potency result in assay [1] and in assay [2] was “inactive” in each case.

Regarding `CCCCc1nc2cc(/C=C/C(=O)NO)ccc2n1CCN(CC)CC`, the Potency entry in assay [1] and in assay [2] was “inactive” throughout.

Take `O=C(O)COCCN1CCN([C@H](c2ccccc2)c2ccc(Cl)cc2)CC1`: the Potency entry in assay [1] and in assay [2] was “inactive” throughout.

`COc1cc(C(=O)OC[C@@]2(O)CO[C@@H](O[C@H]3[C@H](Oc4ccc(C(=O)O)cc4OC)O[C@H](CO)[C@@H](O)[C@@H]3O)[C@@H]2O)ccc1O`: the Potency entry in assay [1] and in assay [2] was “inactive” throughout.
